Inconclusive results are not listed. The source made the active and inactive calls. The call rests on the fitted dose curve; in most records, active means well fitted curve in the direction sought with a large enough effect; inconclusive means small, poorly fitted or top-dose-only effect, or another doubt; inactive means no such curve, though single readings can be large; an effect the other way counts as inactive or inconclusive.
Experiments:
[1] = qHTS of pediatric cancer cell lines to identify multiple opportunities for drug repurposing: Primary screen for SK-N-SH cells (AID 1347098); further: nearly all actives have a fitted effect of over 65% in size
Method in brief: (§1)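 Cells (500-1,000/well) rested 5 h, then received compounds for 48 h; metabolically active cells were measured by CellTiter-Glo luminescence. Final concentrations spanned up to 46 µM (MIPE, 11-point) or 0.59 nM-46 µM (NPC, 8-point) in primary screens, 11-point in follow-ups.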

[2] = qHTS of pediatric cancer cell lines to identify multiple opportunities for drug repurposing: Primary screen for NB1643 cells (AID 1347099); further: nearly all actives have a fitted effect of over 50% in size
Method in brief: (§2)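 Cells seeded at 500-1,000 cells/well in growth media, rested 5 hours at 37 degrees C, 5% CO2, then dosed; MIPE compounds at 11-point (from 0.78 nM) and NPC at 8-point (from 0.59 nM) final concentrations. Viability by CellTiter-Glo luminescence after 48 hours.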

[3] = qHTS of pediatric cancer cell lines to identify multiple opportunities for drug repurposing: Primary screen for LAN-5 cells (AID 1347100)
Method in brief: (§3)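 Cells (500-1,000/well) in growth media were settled 5 h at 37 degrees C, then given compounds for 48 h. Viability was read as CellTiter-Glo luminescence. Primary runs used MIPE at 11 points (0.78 nM-46 µM) and NPC at 8 points (0.59 nM-46 µM); follow-ups used 11 points.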

[4] = qHTS of pediatric cancer cell lines to identify multiple opportunities for drug repurposing: Primary screen for Rh18 cells (AID 1347102); further: nearly all actives have a fitted effect of over 65% in size
Method in brief: as §3

[5] = qHTS of pediatric cancer cell lines to identify multiple opportunities for drug repurposing: Primary screen for RD cells (AID 1347104); further: nearly all actives have a fitted effect of over 55% in size
Method in brief: as §2

[6] = qHTS of pediatric cancer cell lines to identify multiple opportunities for drug repurposing: Primary screen for MG 63 (6-TG R) cells (AID 1347105); further: nearly all actives have a fitted effect of over 50% in size
Method in brief: as §2

[7] = qHTS of pediatric cancer cell lines to identify multiple opportunities for drug repurposing: Primary screen for control Hh wild type fibroblast cells (AID 1347106); further: nearly all actives have a fitted effect of over 55% in size
Method in brief: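 Viability after 48 h compound treatment at 37C, 500-1,000 cells/well, read as ATP luminescence with CellTiter-Glo. Primary screens used 11-point (MIPE, 0.78 nM-46 µM) or 8-point (NPC, 0.59 nM-46 µM) final concentrations; follow-up screens used 11-point dilutions.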

[8] = qHTS of pediatric cancer cell lines to identify multiple opportunities for drug repurposing: Primary screen for Rh30 cells (AID 1347107); further: nearly all actives have a fitted effect of over 75% in size
Method in brief: as §3

[9] = qHTS of pediatric cancer cell lines to identify multiple opportunities for drug repurposing: Primary screen for Rh41 cells (AID 1347108); further: nearly all actives have a fitted effect of over 70% in size
Method in brief: as §2

[10] = qHTS of pediatric cancer cell lines to identify multiple opportunities for drug repurposing: Primary screen for OHS-50 cells (AID 1347103); further: nearly all actives have a fitted effect of over 40% in size
Method in brief: as §1

[11] = qHTS of pediatric cancer cell lines to identify multiple opportunities for drug repurposing: Confirmatory screen for NB1643 cells (AID 1347109); further: nearly all actives have a fitted effect of over 45% in size
Method in brief: as §3

[12] = qHTS of pediatric cancer cell lines to identify multiple opportunities for drug repurposing: Confirmatory screen for A673 cells (AID 1347110);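 further: cells exposed to compound for 48 h before the viability read; nearly all actives have a fitted effect of over 65% in size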
Method in brief: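 A673 cells seeded at 500-1,000 cells/well, rested 5 h, then dosed; primary MIPE 11-point (0.78 nM to 46 µM), NPC (0.59 nM to 46 µM); confirmatory 11-point. CellTiter-Glo luminescence after 48 h.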

[13] = qHTS of pediatric cancer cell lines to identify multiple opportunities for drug repurposing: Confirmatory screen for SK-N-MC cells (AID 1347111);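 further: cells exposed to compound for 48 h before the readout; nearly all actives have a fitted effect of over 70% in size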
Method in brief: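 Metabolically active cells were quantified by ATP-dependent luminescence (CellTiter-Glo, 15 min at room temperature) following 48 h treatment. Cells had been plated at 500-1,000 per well and settled for 5 h beforehand.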

[14] = qHTS of pediatric cancer cell lines to identify multiple opportunities for drug repurposing: Confirmatory screen for BT-12 cells (AID 1347112); further: nearly all actives have a fitted effect of over 55% in size
Method in brief: as §3

[15] = qHTS of pediatric cancer cell lines to identify multiple opportunities for drug repurposing: Confirmatory screen for LAN-5 cells (AID 1347113); further: nearly all actives have a fitted effect of over 65% in size
Method in brief: as §3

[16] = qHTS of pediatric cancer cell lines to identify multiple opportunities for drug repurposing: Confirmatory screen for NB-EBc1 cells (AID 1347115);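 further: cells exposed to compound for 48 h before the viability read; nearly all actives have a fitted effect of over 45% in size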
Method in brief: as §3

[17] = qHTS of pediatric cancer cell lines to identify multiple opportunities for drug repurposing: Confirmatory screen for SJ-GBM2 cells (AID 1347116); further: nearly all actives have a fitted effect of over 60% in size
Method in brief: (§4)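 Viability measured as metabolically active cells via CellTiter-Glo luminescence following 48 hours of compound exposure, 11-point dilutions in confirmatory testing. 500-1,000 cells/well plated 5 hours before dosing; controls were DMSO and 2.3 µM bortezomib.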

[18] = qHTS of pediatric cancer cell lines to identify multiple opportunities for drug repurposing: Confirmatory screen for BT-37 cells (AID 1347117); further: nearly all actives have a fitted effect of over 55% in size
Method in brief: as §3

[19] = qHTS of pediatric cancer cell lines to identify multiple opportunities for drug repurposing: Confirmatory screen for DAOY cells (AID 1347114); further: nearly all actives have a fitted effect of over 65% in size
Method in brief: as §4
Potency means the concentration at half of the fitted maximal effect.

Compound | Potency [1] | Potency [2] | Potency [3] | Potency [4] | Potency [5] | Potency [6] | Potency [7] | Potency [8] | Potency [9] | Potency [10] | Potency [11] | Potency [12] | Potency [13] | Potency [14] | Potency [15] | Potency [16] | Potency [17] | Potency [18] | Potency [19]
COc1c(N2C[C@@H]3CCCN[C@H]3C2)c(F)cc2c(=O)c(C(=O)O)cn(C3CC3)c12 | inactive | inactive | inactive | inactive | inactive | inactive | inactive | inactive | inactive | – | – | – | – | – | – | – | – | – | –
COCCn1c2c([n+](Cc3cnccn3)c1C)C(=O)c1ccccc1C2=O | 482 nM (active) | 209 nM (active) | 4.7 nM (active) | 33.2 nM (active) | 11.8 nM (active) | 187 nM (active) | 264 nM (active) | 14.8 nM (active) | 46.9 nM (active) | 15.3 nM (active) | 208 nM (active) | 16.5 nM (active) | 9.3 nM (active) | 9.3 nM (active) | 5.9 nM (active) | 1040 nM (active) | 65.7 nM (active) | 82.7 nM (active) | –
Clc1cccc(-n2nnnc2NCc2ccccc2Oc2ccccn2)c1Cl | inactive | inactive | inactive | inactive | inactive | inactive | inactive | inactive | – | – | – | – | – | – | – | – | – | – | –
COc1ccc(-c2cc3c(C)nc(N)nc3n(C3CCC(OCCO)CC3)c2=O)cn1 (stereo not drawn) | 2410 nM (active) | 166 nM (active) | 469 nM (active) | 93.5 nM (active) | 187 nM (active) | – | – | 4180 nM (active) | 118 nM (active) | 7.7 nM (active) | inactive | 1170 nM (active) | – | inactive | inactive | inactive | inactive | inactive | inactive
CC(=O)c1c(C)c2cnc(Nc3ccc(N4CCNCC4)cn3)nc2n(C2CCCC2)c1=O | 24100 nM (active) | 16600 nM (active) | 18700 nM (active) | 23500 nM (active) | 18700 nM (active) | – | inactive | – | – | 19300 nM (active) | – | – | – | – | – | – | – | – | –
COc1cc(C(=O)N2CCC(N3CCN(C)CC3)CC2)ccc1Nc1ncc2c(n1)N(C)c1ccccc1C(=O)N2C | 21500 nM (active) | 9350 nM (active) | 5260 nM (active) | 11800 nM (active) | 14800 nM (active) | 9350 nM (active) | – | – | 9350 nM (active) | 7690 nM (active) | – | – | – | – | – | – | – | – | –
CC[C@H]1CN2CCc3cc(OC)c(OC)cc3[C@H]2C[C@@H]1C[C@@H]1NCCc2cc(OC)c(OC)cc21 | 341 nM (active) | 418 nM (active) | 833 nM (active) | 2090 nM (active) | – | – | inactive | inactive | 4690 nM (active) | 485 nM (active) | 1850 nM (active) | 657 nM (active) | 293 nM (active) | 261 nM (active) | 165 nM (active) | 657 nM (active) | 522 nM (active) | 293 nM (active) | 3690 nM (active)
Nc1ncnc2c1c(-c1cccc(OCc3ccccc3)c1)cn2C1CC(CN2CCCC2)C1 (stereo not drawn) | 21500 nM (active) | 4180 nM (active) | 1320 nM (active) | 18700 nM (active) | 5260 nM (active) | 18700 nM (active) | – | – | 1870 nM (active) | 432 nM (active) | – | – | – | – | – | – | – | – | –
Cc1nc(N)ncc1-c1nc(N2CCOCC2)c2sc(C(C)(C)O)cc2n1 | 1210 nM (active) | 469 nM (active) | 1320 nM (active) | – | 1480 nM (active) | 296 nM (active) | – | – | 1870 nM (active) | 68.5 nM (active) | 1650 nM (active) | 2330 nM (active) | 293 nM (active) | – | 1470 nM (active) | – | – | 8270 nM (active) | –
Cn1cncc1[C@@](N)(c1ccc(Cl)cc1)c1ccc2c(c1)c(-c1cccc(Cl)c1)cc(=O)n2C | 8570 nM (active) | 18700 nM (active) | 5900 nM (active) | 16600 nM (active) | 16600 nM (active) | 23500 nM (active) | – | 14800 nM (active) | 14800 nM (active) | 7690 nM (active) | – | – | – | – | – | – | – | – | –
CCOc1ccccc1OCCNC(C)Cc1ccc(OC)c(S(N)(=O)=O)c1 (stereo not drawn) | inactive | inactive | inactive | inactive | inactive | – | inactive | inactive | inactive | inactive | – | – | – | – | – | – | – | – | –
OCc1ccc(-c2ccc(-c3ccc(CO)s3)o2)s1 | 21500 nM (active) | 26400 nM (active) | inactive | inactive | – | – | inactive | 16600 nM (active) | 7430 nM (active) | – | – | – | – | – | – | – | – | – | –
COc1cc(OC2CCN(C)CC2)ccc1Nc1ncc2c(n1)n(C1CCCC1)c(=O)n2C | 12100 nM (active) | 10500 nM (active) | 13200 nM (active) | 20900 nM (active) | 18700 nM (active) | 23500 nM (active) | – | 20900 nM (active) | 18700 nM (active) | 19300 nM (active) | – | – | – | – | – | – | – | – | –
O=C(Nc1cn[nH]c1-c1nc2ccc(CN3CCOCC3)cc2[nH]1)NC1CC1 | 242 nM (active) | 5260 nM (active) | 10.5 nM (active) | 935 nM (active) | 5900 nM (active) | 7430 nM (active) | 10500 nM (active) | inactive | 4690 nM (active) | – | – | inactive | 1650 nM (active) | inactive | inactive | inactive | – | inactive | inactive

Reference: PubChem BioAssay (NCATS)
